# Measurements reported in the supplement of paper PMC6555819.
# Columns and labels:
# Assay in all cases: PBM binding z-score (relative to random genomic background probes); higher = stronger binding; sequences stand for … in GC…GCGATTGACAGCGTAGAATGAAGG
# [1] = test system: FXR:RXRa (NR concentration 270 nM, RXRa partner concentration 90 nM)
# How it was run: (§1)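 Probes were double-stranded and carried 34-nt variable regions with direct-repeat seeds, single-nucleotide variants, half-site ablations and random human genomic background sequences, printed on custom Agilent 4×180K protein-binding microarrays. Arrays were incubated 1 h with ligand-free nuclear receptor dimers in PBS pH 7.4, 2% milk, 0.02% Triton X-100, 1 mM DTT, 0.2 mg/mL BSA and 0.4 mg/ml salmon testes DNA. Antibodies against each partner (one per run) detected binding, and scanned fluorescence was regression-normalized. Binding z-scores use the random background probes as reference.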
# [2] = test system: LXRa:RXRa (NR concentration 270 nM, RXRa partner concentration 90 nM)
# How it was run: as §1
# [3] = test system: LXRa homodimer (NR concentration 270 nM)
# How it was run: as §1
# [4] = test system: LXRb:RXRa (NR concentration 270 nM, RXRa partner concentration 90 nM)
# How it was run: as §1
# [5] = test system: LXRb homodimer (NR concentration 270 nM)
# How it was run: as §1
# [6] = test system: PPARa:RXRa (NR concentration 270 nM, RXRa partner concentration 90 nM)
# How it was run: as §1
# [7] = test system: PPARg:RXRa (NR concentration 180 nM, RXRa partner concentration 90 nM)
# How it was run: as §1
# [8] = test system: PPARg:RXRa 270nM:90nM, anti-RXR (NR concentration 270 nM, RXRa partner concentration 90 nM)
# How it was run: as §1
# [9] = test system: PPARg:RXRa 30nM:10nM, anti-RXR (NR concentration 30 nM, RXRa partner concentration 10 nM)
# How it was run: as §1
# [10] = test system: PPARg:RXRa 90nM:30nM, anti-RXR (NR concentration 90 nM, RXRa partner concentration 30 nM)
# How it was run: as §1
# [11] = test system: PPARg:RXRa DBDmut IVT, anti-RXR (DBD mutation: RXRa K156A/R161A, NR concentration 270 nM, RXRa partner concentration 90 nM)
# How it was run: as §1
# [12] = test system: PPARg:RXRa IVT, anti-PPARg (NR concentration 270 nM, RXRa partner concentration 90 nM)
# How it was run: as §1
# [13] = test system: PPARg DBDmut:RXRa IVT, anti-PPARg (DBD mutation: PPARg1 K132A/R137A, NR concentration 270 nM, RXRa partner concentration 90 nM)
# How it was run: as §1
# [14] = test system: PPARg DBDmut IVT, anti-PPARg (DBD mutation: PPARg1 K132A/R137A, NR concentration 270 nM)
# How it was run: as §1
# [15] = test system: PPARg homodimer (NR concentration 180 nM)
# How it was run: as §1
# [16] = test system: PXR:RXRa (NR concentration 270 nM, RXRa partner concentration 90 nM)
# How it was run: as §1
# [17] = test system: PXR homodimer (NR concentration 270 nM)
# How it was run: as §1
# [18] = test system: RARa:RXR (NR concentration 270 nM, RXRa partner concentration 90 nM)
# How it was run: as §1
# [19] = test system: RARa homodimer (NR concentration 270 nM)
# How it was run: as §1
# [20] = test system: RARb:RXRa (NR concentration 270 nM, RXRa partner concentration 90 nM)
# How it was run: as §1
Sequence,PBM binding z-score [1],PBM binding z-score [2],PBM binding z-score [3],PBM binding z-score [4],PBM binding z-score [5],PBM binding z-score [6],PBM binding z-score [7],PBM binding z-score [8],PBM binding z-score [9],PBM binding z-score [10],PBM binding z-score [11],PBM binding z-score [12],PBM binding z-score [13],PBM binding z-score [14],PBM binding z-score [15],PBM binding z-score [16],PBM binding z-score [17],PBM binding z-score [18],PBM binding z-score [19],PBM binding z-score [20]
GATACAGGGTCTGCTAGAGGCCAGAGTATGGAAA,-0.351,-0.359,-0.605,-0.772,-0.649,-0.759,0.108,-0.444,-0.281,-0.382,-0.826,-0.333,-1.05,-1.35,-0.406,-0.54,-0.558,-0.523,-0.148,0.305
TGTTGTAGATCAACAGGAGGTTAAGAAAGATCGA,0.0129,0.966,0.018,0.701,-0.0946,0.963,-0.033,0.456,0.304,0.492,-0.279,0.51,0.32,0.601,0.107,0.714,-0.0905,0.912,-0.122,0.386
GCTCGGAGGACACGGTCAGAGCTTTGTCCGTAGA,-0.337,-0.705,-0.568,-0.918,-1.3,-0.523,-0.859,-0.893,-1.3,-1.06,-0.213,-0.07,-1.69,-1.2,-0.679,-0.581,-1.34,-0.541,-1.26,2.09
TAGCCTAGGTCATGGGCCAGAATACCACGCGAAC,4.31,3.48,0.271,2.33,-0.281,4.2,3.64,3.63,0.806,2.68,1.38,3.09,-0.303,-0.638,0.86,1.54,-0.601,2.51,0.121,3.73
GGAACGAGGGCATTCGAGTTAATAGCATGGCGAT,1.38,1.05,-0.476,0.179,-0.759,1.58,1.18,0.939,0.26,1.09,3.25,2.26,-0.564,-0.5,0.00587,3.48,0.437,0.742,-0.33,1.8
TCTCGGAGGACACGAAAGGTCAGAGTTCGACATC,3.3,4.16,4.17,3.5,0.134,3.71,1.72,3.4,2.89,3.12,1.62,1.81,-0.309,-0.696,3.27,4.98,3,5.55,1.69,4.16
CCTCTGAGGACAGAAGGTCAGAGCTGTCCGCTTT,2.01,1.73,0.0206,1.25,-0.446,2.02,0.0496,1.3,-0.534,0.582,0.612,0.36,-0.397,-1.71,1.53,1.95,-0.313,2.59,-0.25,3.44
AGAATGAGGTTATACGTAGATCAGGGTAGAAAGT,2.27,1.96,0.00674,1.65,0.246,3.21,2.08,2.36,0.669,1.22,4.24,2.33,1.07,0.356,1.01,1.35,0.929,1.86,0.591,1.59
AGAATGAGGTTATACGTGGATCAGGGAAGAAAGT,2.49,2.03,0.117,1.91,0.299,3.25,1.82,2.19,0.672,1.49,3.62,2.12,1.26,0.938,1.69,1.17,0.993,1.89,0.612,1.55
CGAATTAGGTCAGAACAGGACAGTGAAGGATGAT,1.56,1.31,0.144,0.781,0.086,3.41,4.98,4.59,2.05,3.65,7.02,7.15,2.8,1.42,1.73,1.09,0.149,1.31,1.19,3.29
AGTCAAAGTTCACTAGGTAACGTATGATTCAGCT,4.96,4.91,2.85,3.16,1.09,4.64,7.19,6.52,3,5.54,2.65,4.66,1.13,1.39,2.15,3.83,2.69,2.93,1.04,4.76
TAGCCTAGGTCATTGGGCCAGTACAGTACGCATC,4.4,3.61,1.04,2.35,0.354,3.83,3.38,3.78,0.72,2.63,2.86,3.89,-0.0279,0.0815,1.12,1.71,-0.112,2.12,-0.528,3.67
TCATATAGGTAAACCGGTGAAAGTCCGTAAGTTA,0.407,0.533,0.147,0.517,-0.352,1.68,1.17,2.72,3.49,2.97,4.14,3.35,0.791,0.416,0.766,0.768,0.578,0.953,0.584,0.426
TCTAGTTGGTCACGGAGGTCACACAGGACGGGTA,3.66,3.54,2.46,3.05,0.75,3.83,3.74,3.76,3.51,3.91,2.41,4.28,0.872,-0.126,3.68,4.78,3.02,4.72,1.58,3.98
